Assay [1] can be described thus: ATG_GRE_CIS: Attagene CIS-FACTORIAL HepG2 Assay for human Glucocorticoid Response Elements (GRE) (AID 2282947). The note with it: HepG2 GRE cis-reporter, Attagene multiplex mRNA; actives raise or lower the signal. The essentials: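 Endogenous transcription factor activity is read through cis-element reporter constructs transiently transfected into HepG2 cells. After 24 h treatment, labelled RT-PCR products are resolved by capillary electrophoresis; DMSO sets baseline for bidirectional curve fitting.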

Assay [2] in a line: ATG_ISRE_CIS: Attagene CIS-FACTORIAL HepG2 Assay for human Interferon Regulatory Factor 1 (IRF1) binding to an Interferon-Stimulated Response Element (ISRE) (AID 2282948). The note with it: HepG2 ISRE cis-reporter (Attagene), mRNA transcription readout; actives raise or lower the signal. The essentials: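 HepG2 cells transiently transfected with multiplexed cis-promoter reporter units; after 24 h compound exposure, reporter mRNA quantified by RT-PCR, FAM labelling, HpaI digestion and capillary electrophoresis. Bidirectional fit versus DMSO baseline.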

The nature of assay [3]: ATG_M_32_CIS: Attagene CIS-FACTORIAL HepG2 Assay for M32 Transcription Factor (Internal Marker) (AID 2282949).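 Also: background control marker of the multiplexed CIS panel rather than a real target.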 The note with it: HepG2 Attagene cis-factorial M32 reporter, mRNA; actives raise or lower the signal. The essentials:
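Internal background marker read-out: RT-PCR/capillary electrophoresis fluorescence of reporter transcripts from transiently transfected HepG2 cells after 24 h chemical exposure. Activity fitted bidirectionally relative to DMSO negative control.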

Assay [4] can be described thus: ATG_M_06_CIS: Attagene CIS-FACTORIAL HepG2 Assay for M06 Transcription Factor (Internal Marker) (AID 2282950). The note with it: HepG2 Attagene CIS-FACTORIAL M06 internal marker reporter; actives raise or lower the signal. The essentials: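 Read-out is fluorescence of labelled reporter cDNA fragments resolved by capillary electrophoresis after RT-PCR. Cells: HepG2 carrying transfected cis-promoter reporter units, treated 24 h. Gain or loss of signal fitted relative to DMSO.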

Assay [5] deals with Hypoxia-inducible factor 1-alpha (Homo sapiens) (UniProt Q16665). The experiment in a line: ATG_HIF1a_CIS: Attagene CIS-FACTORIAL HepG2 Assay for human Hypoxia Inducible Factor 1 (HIF1A) (AID 2282951). The note with it: HepG2 Attagene cis-factorial HIF1a reporter transcription; actives raise or lower the signal. In short, it runs like this:
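HepG2 cells transiently transfected with multiple cis-regulated reporter transcription units measure endogenous transcription factor activity. After 24 h exposure, reporter mRNA is quantified by RT-PCR with 6-FAM labelling, HpaI digestion and capillary electrophoresis. Bidirectional fitting against DMSO.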

In assay [6] the target is Hepatocyte nuclear factor 6 (Homo sapiens) (UniProt Q9UBC0). The experiment in a line: ATG_HNF6_CIS: Attagene CIS-FACTORIAL HepG2 Assay for human Hepatocyte Nuclear Factor 6 (HNF6) (AID 2282952). The note with it: HepG2 Attagene cis-factorial HNF6 reporter transcription; actives raise or lower the signal. In short, it runs like this:
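Cells are HepG2 carrying transiently transfected cis-promoter reporter units. Treatment lasts 24 h, after which reporter transcripts are reverse-transcribed, amplified, FAM-labelled and sized by capillary electrophoresis. DMSO serves as baseline.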

The target of assay [7] is Heat shock factor protein 1 (Homo sapiens) (UniProt Q00613). The experiment in a line: ATG_HSE_CIS: Attagene CIS-FACTORIAL HepG2 Assay for human Heat Shock Transcription Factor 1 (HSE) (AID 2282953). The note with it: HepG2 HSE cis-reporter, Attagene RNA transcription; actives raise or lower the signal. The essentials: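 HepG2, transient MRTU transfection, cis-promoter reporters (endogenous TF activity). 24 h compound. RNA → oligo(dT) RT → PCR → 6-FAM primer extension → HpaI cut → CE. Bidirectional fit vs DMSO.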

Assay [8] is described as follows: ATG_MRE_CIS: Attagene CIS-FACTORIAL HepG2 Assay for human Metal Responsive Element (MRE) (AID 2282954). The note with it: HepG2 MRE cis-reporter transcription, Attagene multiplex; actives raise or lower the signal. In short, it runs like this: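 Fluorescent reporter fragments separated by capillary electrophoresis give mRNA induction for the MRE unit after 24 h treatment of transfected HepG2 cells. Endogenous transcription-factor activity is read; DMSO serves as negative control and baseline.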

Assay [9] is described as follows: ATG_PBREM_CIS: Attagene CIS-FACTORIAL HepG2 Assay for human Phenobarbital-responsive Enhancer Module (PBREM) (AID 2282955). The note with it: HepG2 PBREM cis-reporter, Attagene multiplexed transcription; actives raise or lower the signal. The essentials:
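HepG2 cells transiently transfected with multiple cis-regulated reporter units measure endogenous transcription factor activity; 24 h compound exposure. Reporter mRNA quantified by RT-PCR, fluorescent labelling, HpaI digestion and capillary electrophoresis; bidirectional fit versus DMSO.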

For assay [10], the target named is Paired box protein Pax-6 (Homo sapiens) (UniProt P26367). The experiment in a line: ATG_Pax6_CIS: Attagene CIS-FACTORIAL HepG2 Assay for human Paired Box 6 (PAX6) (AID 2282956). The note with it: HepG2 CIS-FACTORIAL PAX6 reporter transcription, RNA readout; actives raise or lower the signal. The essentials: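 HepG2 cells transiently transfected with multiplexed cis-promoter reporter units (endogenous TF activity) were dosed for 24 h. Reporter mRNA was quantified by RT-PCR, 6-FAM labeling, HpaI digestion and capillary electrophoresis; bidirectional fitting versus DMSO baseline.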

The structures appear in SMILES notation. Calls of active or inactive are those of the source. The calls were made as follows: active = hit-call score of the fitted dose curve at least 0.9, where 1 is the maximum; inactive = score below 0.9.

Sequence of Heat shock factor protein 1 (Homo sapiens) (Q00613 whole entry, looked up): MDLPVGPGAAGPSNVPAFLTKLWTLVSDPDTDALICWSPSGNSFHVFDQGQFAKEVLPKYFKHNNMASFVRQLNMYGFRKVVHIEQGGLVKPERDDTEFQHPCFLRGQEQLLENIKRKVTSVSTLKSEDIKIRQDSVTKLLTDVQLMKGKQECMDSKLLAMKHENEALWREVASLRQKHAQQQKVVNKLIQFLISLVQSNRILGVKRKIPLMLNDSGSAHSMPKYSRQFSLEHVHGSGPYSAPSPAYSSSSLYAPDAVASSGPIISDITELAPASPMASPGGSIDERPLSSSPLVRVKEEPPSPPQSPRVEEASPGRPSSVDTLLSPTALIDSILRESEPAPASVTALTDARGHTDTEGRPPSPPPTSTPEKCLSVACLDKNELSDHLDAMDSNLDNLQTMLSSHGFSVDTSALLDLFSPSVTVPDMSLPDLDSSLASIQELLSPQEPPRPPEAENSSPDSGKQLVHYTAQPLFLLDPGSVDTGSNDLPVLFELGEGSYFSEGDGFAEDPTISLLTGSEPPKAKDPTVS
Sequence of Hypoxia-inducible factor 1-alpha (Homo sapiens) (Q16665 whole entry, looked up): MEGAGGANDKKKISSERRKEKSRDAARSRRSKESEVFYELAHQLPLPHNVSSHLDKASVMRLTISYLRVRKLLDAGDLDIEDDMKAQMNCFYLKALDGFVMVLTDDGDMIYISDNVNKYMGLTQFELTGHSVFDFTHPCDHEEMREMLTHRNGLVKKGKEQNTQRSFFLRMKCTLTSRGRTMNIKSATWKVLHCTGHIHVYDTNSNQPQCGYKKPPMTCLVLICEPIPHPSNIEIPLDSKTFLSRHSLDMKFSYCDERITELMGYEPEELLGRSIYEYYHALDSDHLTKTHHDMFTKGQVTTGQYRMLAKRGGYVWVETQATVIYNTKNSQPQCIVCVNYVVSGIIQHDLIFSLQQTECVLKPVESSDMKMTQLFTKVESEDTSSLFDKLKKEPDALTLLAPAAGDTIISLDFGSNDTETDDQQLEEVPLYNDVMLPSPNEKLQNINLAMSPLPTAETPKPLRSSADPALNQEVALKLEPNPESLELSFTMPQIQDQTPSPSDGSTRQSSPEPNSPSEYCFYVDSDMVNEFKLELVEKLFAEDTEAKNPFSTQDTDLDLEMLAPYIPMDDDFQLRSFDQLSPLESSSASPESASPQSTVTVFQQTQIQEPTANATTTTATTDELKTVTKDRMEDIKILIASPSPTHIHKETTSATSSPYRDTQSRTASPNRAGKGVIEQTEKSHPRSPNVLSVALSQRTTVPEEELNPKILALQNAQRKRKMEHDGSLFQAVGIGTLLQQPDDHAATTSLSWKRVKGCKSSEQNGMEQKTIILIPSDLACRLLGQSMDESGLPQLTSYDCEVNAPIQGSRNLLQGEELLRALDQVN
Sequence of Hepatocyte nuclear factor 6 (Homo sapiens) (Q9UBC0 whole entry, looked up): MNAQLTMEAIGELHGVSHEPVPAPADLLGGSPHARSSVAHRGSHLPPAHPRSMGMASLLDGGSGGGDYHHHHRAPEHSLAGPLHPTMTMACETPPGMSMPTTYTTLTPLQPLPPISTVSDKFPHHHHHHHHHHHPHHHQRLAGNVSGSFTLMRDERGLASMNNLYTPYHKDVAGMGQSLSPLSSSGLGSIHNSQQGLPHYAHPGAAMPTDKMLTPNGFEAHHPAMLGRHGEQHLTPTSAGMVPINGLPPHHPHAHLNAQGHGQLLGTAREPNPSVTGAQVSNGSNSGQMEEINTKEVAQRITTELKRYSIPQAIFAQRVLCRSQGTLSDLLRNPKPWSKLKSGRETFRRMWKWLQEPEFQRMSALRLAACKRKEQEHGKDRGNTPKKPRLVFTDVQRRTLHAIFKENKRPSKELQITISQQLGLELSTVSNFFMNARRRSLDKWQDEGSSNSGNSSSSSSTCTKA
Sequence of Paired box protein Pax-6 (Homo sapiens) (P26367 whole entry, looked up): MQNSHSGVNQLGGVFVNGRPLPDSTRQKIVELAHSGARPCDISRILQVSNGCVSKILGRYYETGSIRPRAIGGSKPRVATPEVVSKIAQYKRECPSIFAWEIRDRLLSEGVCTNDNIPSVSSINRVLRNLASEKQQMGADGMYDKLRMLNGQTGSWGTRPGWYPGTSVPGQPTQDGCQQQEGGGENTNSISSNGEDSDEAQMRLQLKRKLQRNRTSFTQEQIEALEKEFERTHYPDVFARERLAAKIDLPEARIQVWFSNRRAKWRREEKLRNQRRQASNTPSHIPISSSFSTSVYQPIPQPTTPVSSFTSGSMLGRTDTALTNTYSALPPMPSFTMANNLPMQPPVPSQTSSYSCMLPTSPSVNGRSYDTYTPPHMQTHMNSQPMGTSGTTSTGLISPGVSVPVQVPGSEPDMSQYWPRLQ

For the compound `CCOP(=S)(OCC)OC(Cl)C(Cl)(Cl)Cl` (stereo not drawn), the compound was called inactive in assay [1], in [2], in [3], in assay [4], in [5] and in assay [6]. In addition, the call in assay [7], in assay [9] and in assay [10] was inactive. Moreover, the AC50 in [8] is 32.9 µM (active).

Regarding `CSC1=N[C@@](C)(c2ccccc2)C(=O)N1Nc1ccccc1`, the call in assay [1], in [2], in assay [3], in assay [4], in assay [5] and in [6] was inactive. In addition, the result in assay [7] and in [10] was inactive. The AC50 was 50 µM (active) in assay [8] and 21.7 µM (active) in assay [9].

`C=C(C)[C@H]1Cc2c(ccc3c2O[C@@H]2COc4cc(OC)c(OC)cc4[C@@H]2C3=O)O1`: the call in assay [1], in [2], in [3], in assay [4], in assay [6] and in assay [7] was inactive. Also, in assay [10], the result was inactive. In addition, the AC50 in assay [5] was 0.0274 µM (active); in [8], 0.0899 µM (active); in assay [9] it was 0.0505 µM (active).

Consider `COc1cc(OC)nc(Sc2cccc(Cl)c2C(=O)O)n1`, for which the result in [1], in [2], in assay [3], in [4], in assay [5] and in [6] was inactive. Also, the compound was called inactive in assay [7], in assay [8], in assay [9] and in [10].

With `FC(F)C(F)(F)OCC(Cn1cncn1)c1ccc(Cl)cc1Cl` (stereo not drawn), the outcome in assay [1], in assay [2], in assay [3], in [4] and in assay [6] was inactive. The AC50 is 75.4 µM (active) in assay [5], 81.4 µM (active) in assay [7], 69.3 µM (active) in [8] and 78.8 µM (active) in assay [10].

For the compound `CNc1cnn(-c2cccc(C(F)(F)F)c2)c(=O)c1Cl`, the call in assay [1], in [2], in assay [3], in [4], in assay [5] and in assay [6] was inactive. Moreover, the call in assay [8], in assay [9] and in assay [10] was inactive. In addition, the AC50 in assay [7] is 10.4 µM (active).

As to `COc1ccc(C(=CC(=O)N2CCOCC2)c2ccc(Cl)cc2)cc1OC`, the compound was classed as inactive in [1], in assay [2], in assay [3], in [4], in assay [6] and in assay [7]. Also, the call in [10] was inactive. Also, the AC50 in [5] is 25.5 µM (active); in [8], 30.7 µM (active); in [9], 24.9 µM (active).

Consider `CCCOc1nn(C(=O)NS(=O)(=O)c2ccccc2C(=O)OC)c(=O)n1C`, for which the result in [1], in assay [2], in [3], in [4], in assay [5] and in assay [6] was inactive. The compound was classed as inactive in [7], in assay [8], in assay [9] and in [10].

With `CCC(CC)Nc1c([N+](=O)[O-])cc(C)c(C)c1[N+](=O)[O-]`, the call in assay [1], in [3], in assay [4], in assay [5], in assay [6] and in assay [7] was inactive. Also, the outcome in assay [9] and in assay [10] was inactive. Also, the AC50 in assay [2] was 50 µM (active); in [8] it was 28.9 µM (active).

Take `CCC(=NOC/C=C/Cl)C1=C(O)CC(C2CCOCC2)CC1=O` (stereo not drawn): the outcome in assay [1], in assay [2], in assay [3], in [4], in [5] and in [6] was inactive. Also, the result in assay [7], in assay [8], in assay [9] and in assay [10] was inactive.

In the case of `CC(C)=CC1C(C(=O)OCN2C(=O)C3=C(CCCC3)C2=O)C1(C)C` (stereo not drawn), the compound was classed as inactive in [1], in [2], in [3], in [4] and in assay [6]. The AC50 was 50 µM (active) in assay [5], 93.9 µM (active) in assay [7], 64.6 µM (active) in assay [8] and 74 µM (active) in assay [10].

For the compound `CCOP(=S)(OCC)Oc1ccc2c(C)c(Cl)c(=O)oc2c1`, the outcome in [1], in assay [2], in assay [3], in [4], in [5] and in [6] was inactive. The outcome in assay [7], in assay [8], in assay [9] and in assay [10] was inactive.

Regarding `CNC(=O)Oc1cccc2c1OC(C)(C)O2`, the compound was called inactive in assay [1], in [2], in assay [3], in [4], in assay [5] and in assay [6]. The outcome in assay [7], in assay [9] and in assay [10] was inactive. Further, the AC50 in assay [8] is 67.7 µM (active).

Regarding `CCCCOC(=O)[C@@H](C)Oc1ccc(Oc2ccc(C#N)cc2F)cc1`, the result in assay [1], in assay [2], in [3], in assay [4], in assay [5] and in assay [6] was inactive. In addition, the result in assay [7], in assay [8], in assay [9] and in assay [10] was inactive.

As to `CC(C)N(C(=O)SCC(Cl)=C(Cl)Cl)C(C)C`, the call in assay [1], in [2], in assay [3], in [4], in [5] and in assay [6] was inactive. The compound was called inactive in assay [7], in assay [9] and in assay [10]. For the same compound, the AC50 in assay [8] is 29.1 µM (active).

On to `CC(Oc1cccc(Cl)c1)C(=O)O` (stereo not drawn), for which the compound was classed as inactive in assay [1], in assay [2], in assay [3], in assay [4], in assay [5] and in [6]. For the same compound, the result in assay [7], in [8], in assay [9] and in assay [10] was inactive.

As for `CCOC(=O)CC(SP(=O)(OC)OC)C(=O)OCC` (stereo not drawn), the compound was called inactive in [1], in assay [2], in assay [3], in [4], in [5] and in assay [6]. The result in assay [7], in [8], in assay [9] and in assay [10] was inactive.

One may read the AC50 as the midpoint of the concentration-response curve, whichever way the signal moves.

The values above are taken from PubChem BioAssay (EPA / NIEHS).
